The values below come from the antibiotic and cytotoxicity screens of Wong et al. (2023).

The campaign covered roughly 39,000 compounds. About 3,300 (8.5%) were called active. Only a selection was taken, and actives are over-represented in it overall.

The test system of the assay is HepG2. In words: cytotoxicity call (relative viability < 0.9). The settings on record: 10 µM.
As to `CCCCCC1C(=O)OC(C)C(NC(=O)c2cccc(NC=O)c2O)C(=O)OC(C)C1OC(=O)CC(C)C` (stereo not given) [ANTIMYCIN A (A1 shown) ], the cytotoxicity call was “active”.
Regarding `COc1cccc(C=O)c1OC`, the cytotoxicity call is “inactive”.
`COc1ccc(OC(=O)N(C)C[C@@H]2OCc3ccccc3-c3c(n(C)c4ccccc34)C(=O)N([C@@H](C)CO)C[C@H]2C)cc1`: the cytotoxicity call is “active”.
Under `O.O.O.O=C([O-])C1[O][Sb]2[O]C(=O)C([O]2)C(C(=O)[O-])[O][Sb]2[O]C(=O)C1[O]2.[K+].[K+]` (stereo not given) stands “active”; under `COP(=S)(OC)Oc1ccc([N+](=O)[O-])cc1`, “inactive”.
For `COc1ccc(N(C(=O)Oc2c(C)cccc2C)c2ccnc(Nc3ccc(N4CCN(C)CC4)cc3)n2)c(OC)c1`, the cytotoxicity call is “inactive”.
For the molecule `CC(C)[C@@H](Br)C(=O)NC(N)=O`, the cytotoxicity call was “inactive”.
For `O=C(O)[C@H]1N[C@H]2CC[C@@H]1C2` the value was “inactive”.
For the molecule `CNCC(=O)c1ccc(O)c(O)c1`, the cytotoxicity call was “inactive”.
For `C#CC1(O)CCC2C3CCC4=CC(=O)CCC4(C)C3CCC21C` (stereo not given), the cytotoxicity call is “active”.
With `OCC(Br)(Br)Br`, the cytotoxicity call was “inactive”.
As to `CN1C(=O)NC(=O)/C(=C\c2ccc(O)cc2)C1=O`, the cytotoxicity call was “inactive”.
For the molecule `NNc1ccn([C@H]2O[C@@H](CO)[C@@H](O)[C@@H]2O)c(=O)n1`, the cytotoxicity call was “inactive”.
Under `O=C1NCC2(CNC2)O1` stands “inactive”; under `COCCCNC(=O)[C@@]1(Cc2ccccc2N=[N+]=[N-])N=C(c2ccc(OCCCO)cc2)O[C@H]1c1ccccc1N=[N+]=[N-]`, “inactive”; under `O=c1[nH]c2ccccc2n1CCCN1CCC(n2c(=O)[nH]c3cc(Cl)ccc32)CC1`, “inactive”.
For the molecule `OCCN1CC2(CCN(c3nccs3)C2)C1`, the cytotoxicity call was “inactive”.
For `CC(C)(C)NCC(O)c1cc(Cl)c(N)c(Cl)c1.Cl` (stereo not given) the value was “inactive”; for `NC1(c2cccc(Cl)c2)CC1`, “inactive”; for `OCc1ccco1`, “inactive”.
Turning to `Cc1[nH]c2ccccc2c1CN(C)C`, the cytotoxicity call was “inactive”.
Under `O=c1[nH]c2ccccc2n1C1CCN(CCCC(c2ccc(F)cc2)c2ccc(F)cc2)CC1` stands “active”; under `c1ccc2c(c1)Nc1ccccc1S2`, “active”.
Under `COC(=O)[C@]1(Cc2ccccc2CN=[N+]=[N-])N=C(c2ccc(OCCCO)cc2)O[C@@H]1c1ccccc1N=[N+]=[N-]` stands “active”; under `COc1ccc2c(c1)[nH]c1c(C)nccc12`, “active”; under `NCCc1nc2ccccc2[nH]1`, “inactive”.
For `CC(C)[C@@]1(NC(=O)[C@@H]2C[C@@H]3c4cccc5[nH]cc(c45)C[C@H]3N(C)C2)O[C@@]2(O)[C@@H]3CCCN3C(=O)[C@H](Cc3ccccc3)N2C1=O` the value was “inactive”.
As for `C1CC(NC2CCOCC2)CCO1`, the cytotoxicity call was “inactive”.
For `Cc1cccc(Cc2cnc[nH]2)c1C` the value was “inactive”; for `CC(C)N(CCC(C(N)=O)(c1ccccc1)c1ccccn1)C(C)C.O=P(O)(O)O` (stereo not given), “inactive”; for `O=C(NC[C@H]1CC[C@]2(CNCCOC2)O1)c1ccnnc1`, “inactive”.
For `CC1=C[C@H]2O[C@@H]3[C@H](O)[C@@H](O[C@H]4O[C@H](CO)[C@@H](O)[C@H](O)[C@H]4O)[C@](C)([C@@]2(CO)CC1)[C@]31CO1` the value was “active”.
In the case of `NCCc1ccc(O)cc1` [listing 1 of 2 here], the cytotoxicity call is “inactive”.
For `NCCc1ccc(O)cc1` [listing 2 of 2 here] the value was “inactive”.
Under `CC[C@@H](N)[C@@H](O)c1ccc(O)c(O)c1` stands “inactive”; under `COc1cc2c(c(OC)c1OC)-c1ccc(O)c(=O)cc1[C@H](N)CC2`, “inactive”.
Under `C[C@H]1CN([C@@H](C)CO)C(=O)c2c(c3ccccc3n2C)-c2ccccc2CO[C@H]1CN(C)C(=O)Oc1ccccc1` stands “inactive”.
Consider `CNC(C)C(O)c1ccccc1.Cl` (stereo not given), for which the cytotoxicity call is “inactive”.
For `COc1ccc(OC(=O)N(C)C[C@H]2OCc3ccccc3-c3c(n(C)c4ccccc34)C(=O)N([C@H](C)CO)C[C@@H]2C)cc1` the value was “inactive”.
Under `CN1CC(CNC(=O)OCc2ccccc2)CC2c3cccc4c3c(cn4C)CC21` (stereo not given) stands “active”.
For `O=C([O-])CCCO.[Na+]` the value was “inactive”; for `CCCNC(=O)C1=NO[C@]2(CCNC2)C1`, “inactive”.
Turning to `CCCCC[C@H]1C(=O)O[C@H](C)[C@H](NC(=O)c2cccc(NC=O)c2O)C(=O)O[C@@H](C)[C@@H]1OC(=O)CC(C)C`, the cytotoxicity call is “active”.
Under `OC[C@H]1O[C@@H](Oc2ccc(/C=C/c3cc(O)cc(O)c3)cc2O)[C@H](O)[C@@H](O)[C@@H]1O` stands “inactive”.
In the case of `N=C(N)N/N=C/c1ccc2c(c1)OCO2`, the cytotoxicity call is “inactive”.
In the case of `Cc1c(N)nc([C@H](CC(N)=O)NC[C@@H](N)C(N)=O)nc1C(=O)N[C@H](C(=O)N[C@@H](C)[C@H](O)[C@@H](C)C(=O)N[C@@H](C(=O)NCCc1nc(-c2nc(C(=O)NCCC[S+](C)C)cs2)cs1)[C@@H](C)O)[C@@H](O[C@H]1O[C@H](CO)[C@H](O)[C@@H](O)[C@H]1O[C@H]1O[C@H](CO)[C@@H](O)[C@H](OC(N)=O)[C@@H]1O)c1cnc[nH]1`, the cytotoxicity call was “inactive”.
Under `CNC[C@@H](O)c1ccc(O)c(OC)c1` stands “inactive”.
Under `CC1=CC(=O)c2c(O)cccc2C1=O` stands “active”.
In the case of `N=C(N)/N=C(\N)Nc1ccc(Cl)cc1`, the cytotoxicity call was “inactive”.
As to `CN1[C@H](CO)[C@H]2c3ccccc3NC[C@H]21`, the cytotoxicity call was “inactive”.
Regarding `CC1=NCCc2c1[nH]c1cc(O)ccc21.Cl.O.O`, the cytotoxicity call is “active”.
Consider `Cn1cnc(CCN)c1`, for which the cytotoxicity call is “inactive”.
Consider `Cc1cc2c(C(C)C)c(O)c(O)c(C=O)c2c(O)c1-c1c(C)cc2c(C(C)C)c(O)c(O)c(C=O)c2c1O` [listing 1 of 2 here], for which the cytotoxicity call is “inactive”.
For `CC(C)c1cccc2c1OCC[C@H](N)[C@@H]2O` the value was “inactive”; for `Cc1cc2c(C(C)C)c(O)c(O)c(C=O)c2c(O)c1-c1c(C)cc2c(C(C)C)c(O)c(O)c(C=O)c2c1O` [listing 2 of 2 here], “active”.
Under `CC(=O)Nc1cc([As](=O)(O)O)ccc1O` stands “inactive”; under `NC(N)=NOCC[C@H](N)C(=O)O`, “inactive”.
For `C/C=C(\C)C(=O)O[C@H]1C[C@@H](OC(C)=O)[C@@]2(C(=O)OC)CO[C@H]3[C@@H](O)[C@@](C)([C@]45O[C@@]4(C)[C@H]4C[C@@H]5O[C@H]5OC=C[C@@]54O)[C@H]4[C@]1(CO[C@]4(O)C(=O)OC)[C@@H]32` the value was “inactive”; for `C1CN2CN3CCN(CN1C3)C2`, “inactive”; for `CN1CC(=O)N(c2cccnc2)C[C@]12CCNC2`, “inactive”.
In the case of `NC1(Cc2ccc(Cl)cc2)CC1`, the cytotoxicity call is “inactive”.
Take `C[C@@H]1CN([C@@H](C)CO)C(=O)c2c(c3ccccc3n2C)-c2ccccc2CO[C@@H]1CN(C)C(=O)Oc1ccccc1`: the cytotoxicity call is “inactive”.
Under `C1CCC(NC2CCCC2)CC1` stands “inactive”; under `CN1C(=O)[C@@]23C[C@]4([C@@]56C[C@]78SS[C@](CO)(C(=O)N7[C@@H]5Nc5ccccc56)N(C)C8=O)c5ccccc5N[C@H]4N2C(=O)[C@@]1(CO)SS3`, “active”.
Under `COc1ccc(OC(=O)N(C)C[C@H]2OCc3ccccc3-c3c(n(C)c4ccccc34)C(=O)N([C@H](C)CO)C[C@H]2C)cc1` stands “inactive”.
Take `O=C(O)[C@H]1[C@H](C(=O)O)[C@H]2CC[C@@H]1O2`: the cytotoxicity call was “inactive”.
For `O[C@H]1[C@H](O)[C@@H](O)CN2CC[C@H](O)[C@H]12` the value was “inactive”.
For `Cc1ccc(C[C@H]2CCCN2)cc1C` the value was “inactive”; for `Cn1cc(NC(=O)c2cc(NC(=O)CNC(=N)N)cn2C)cc1C(=O)NCCC(=N)N`, “inactive”; for `CC12CCC(O)CC1CCC1C2CC(O)C2(C)C(C3=CC(=O)OC3)CCC12O` (stereo not given), “active”.
For `O=C(NC[C@H]1CCC2(CCNCC2)O1)C1CC1` the value was “inactive”; for `C[C@@H]1CCC(=O)O1`, “inactive”.
In the case of `COc1ccc2[nH]cc(CCN)c2c1`, the cytotoxicity call is “inactive”.
Under `O=C(c1ccco1)N1C[C@H]2CN[C@@H](C2)C1` stands “inactive”; under `CC(C)C12CN3CCN(CC(C3)C1=O)C2`, “inactive”.
As for `O=C1CC2OCC=C3CN4CCC56c7ccccc7N1C5C2C3CC46.O=S(=O)(O)O` (stereo not given), the cytotoxicity call is “active”.
Take `COC(=O)[C@H]1[C@H](CO)[C@H]2Cn3c(ccc(C4=CCCC4)c3=O)[C@@H]1N2S(=O)(=O)c1cn(C)cn1`: the cytotoxicity call is “inactive”.
Take `O=[N+]([O-])c1cc([As](=O)(O)O)ccc1O`: the cytotoxicity call was “inactive”.
As for `[N-]=[N+]=NCc1ccccc1C[C@@]1(C(=O)N2CCCCC2)N=C(c2ccc(OCCCO)cc2)O[C@@H]1c1ccccc1N=[N+]=[N-]`, the cytotoxicity call is “inactive”.
For the molecule `NC[C@@H](O)c1ccc(Br)cc1`, the cytotoxicity call was “inactive”.
With `CC(=O)OC1CC2C(C)(C)C(=O)C=CC2(C)C2CCC3(C)C(=CC(=O)OC3c3ccoc3)C12C` (stereo not given), the cytotoxicity call is “active”.
For `CNC(=O)[C@H]1C[C@H]2CN(CC3CC3)C[C@H]1O2` the value was “inactive”; for `CO[C@H]1[C@@H](O)[C@@H](C)O[C@H](O[C@H]2CC[C@@]3(C)[C@H]4CC[C@@]5(C)[C@@H](C6=CC(=O)OC6)CC[C@]5(O)[C@@H]4CC[C@]3(O)C2)[C@@H]1O`, “inactive”.
Under `C=C(C)[C@H]1CN[C@H](C(=O)O)[C@@H]1CC(=O)O` stands “inactive”; under `O=C(CN1CCOCC1)c1ccc(O)cc1O`, “inactive”; under `Cc1ccc2cc3c(ccc4ccccc43)c3c2c1CC3`, “active”.
Under `O=C1C[C@H](c2ccccc2)[C@@H]2CNCCN12` stands “inactive”.
Regarding `COCCCNC(=O)[C@@]1(Cc2ccccc2CN=[N+]=[N-])N=C(c2ccc(OCCCO)cc2)O[C@H]1c1ccccc1N=[N+]=[N-]`, the cytotoxicity call is “inactive”.
`COc1ccc(C(=O)O[C@H]2CC[C@@]3(C)[C@@H]4CC[C@H]5[C@]6(O)C[C@H](O)[C@@]7(O)[C@@H](CN8C[C@@H](C)CC[C@H]8[C@@]7(C)O)[C@]6(O)C[C@@]53O[C@]24O)cc1OC`: the cytotoxicity call was “inactive”.
For `CC1(C)NN1CCCN1NC1(C)C` (stereo not given) the value was “inactive”; for `C=C(C)c1cc2cc(C(C)=O)c(O)cc2o1`, “active”.
For `CN1C[C@H]2CON[C@@H]2C1` the value was “inactive”; for `NC1Cc2ccccc2C1`, “inactive”; for `C/C=C(/C)C(=O)O[C@H]1CC[C@@]2(C)[C@@H]3CC[C@H]4[C@]5(O)C[C@H](O)[C@@]6(O)[C@@H](CN7C[C@@H](C)CC[C@H]7[C@@]6(C)O)[C@]5(O)C[C@@]42O[C@@]13O`, “inactive”.
In the case of `CC12CCC3C(CCC45OC4C(O)=C(C#N)CC35C)C1CCC2O` (stereo not given), the cytotoxicity call was “inactive”.
Under `Cc1nc(N2CCN(C)CC2)ccc1N` stands “inactive”.
As for `COc1cccc2c1C(=O)c1c(O)c3c(c(O)c1C2=O)C[C@@](O)(C(=O)CO)C[C@@H]3O[C@H]1C[C@H](N2CCO[C@H](OC)C2)[C@H](O)[C@H](C)O1`, the cytotoxicity call is “active”.
Regarding `Nc1nc(N)nc(NC2CC2)n1`, the cytotoxicity call was “inactive”.
With `C[C@H](O)[C@]12[C@@H]3CC=C[C@H]1N2CC3` (stereo not given in full), the cytotoxicity call is “inactive”.
For `Cc1ccc(OC(=O)N(C)C[C@@H]2OCc3ccccc3-c3c(n(C)c4ccccc34)C(=O)N([C@H](C)CO)C[C@@H]2C)cc1` the value was “inactive”; for `N[C@@]1(C(=O)O)CC[C@H](C(=O)O)C1`, “inactive”.
Under `CCN(Cc1ccc(Cl)nc1)C(=C[N+](=O)[O-])NC` stands “inactive”; under `CC1=C[C@H]2[C@]3(O)[C@H](C=C(CO)C[C@]2(O)C1=O)[C@H]1C(C)(C)[C@@]1(O)[C@H](O)[C@@H]3C`, “inactive”; under `Oc1ccccc1-c1ccccc1O`, “inactive”.
Under `Cc1csc(CCN)n1` stands “inactive”.
As to `O=C(O)[C@H]1C[C@H]2CCCCN2C1`, the cytotoxicity call is “inactive”.
Regarding `C1CO[C@H]2[C@@H](C1)CNC[C@H]2N1CCOCC1`, the cytotoxicity call was “inactive”.
Turning to `C[C@H]1CN([C@@H](C)CO)C(=O)CCCn2cc(nn2)CO[C@H]1CN(C)C(=O)Oc1cccc2ccccc12`, the cytotoxicity call was “inactive”.
For the molecule `COc1ccc(Cc2nccc3cc(OC)c(OC)cc23)cc1OC.Cl`, the cytotoxicity call was “active”.
As for `COC(=O)[C@]1(Cc2ccccc2CN=[N+]=[N-])N=C(c2ccc(OCCCO)cc2)O[C@@H]1c1ccccc1CN=[N+]=[N-]`, the cytotoxicity call was “active”.
